Source: PubChem BioAssay (NCATS)
Records with an inconclusive call do not appear. Entries that show only a call come without a potency. Activity calls are given as the source filed them. Calls come from the whole dose curve; as a rule, active = well fitted cell-killing curve with a large enough effect; inconclusive = small, poorly fitted or top-dose-only effect; inactive = flat fitted curve, though single readings scatter.
Potency is the fitted concentration of half-maximal effect.

Test: Cell Viability - LYMP2-015 (AID 971);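 note: cells exposed to compound for 24 h; nearly all actives have a fitted effect of over 55% in size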
Details: LYMP2-015 lymphoblastoid cell viability; series mostly up to 92.2 µM
Source text: NIH Chemical Genomics Center [NCGC]
NIH Molecular Libraries Screening Centers Network [MLSCN]
National Institutes of Environmental Health Sciences [NIEHS]
National Toxicology Program [NTP]
We have developed a 1536-well cell-based assay for quantitative high throughput screening (qHTS) against a number of cell lines to determine in vitro cytotoxicity of small molecules. This particular assay uses a human lymphoblastoid cell line (LYMP2-015) purchased from Coriell Institute for Medical Research.
NCGC Assay Protocol Summary:
The CellTiter-Glo luminescent cell viability assay (Promega) is a homogeneous method to measure the number of viable cells in culture. The end point readout of this assay is based on quantitation of intracellular ATP, an indicator of metabolic activity, using the luciferase reaction. Luciferase catalyzes the oxidation of beetle Luciferin to oxyluciferin and light in the presence of ATP. The luminescent signal is proportional to amount of ATP present.
Using the CellTiter-Glo luminescent cell viability assay, the amount of cellular ATP was measured in the lymphoblastoid cell line with complete culture medium following compound treatment for 24 hours. The assay was performed in opaque white Kalypsys 1536-well plates. In the screen, tetraoctylammonium bromide was used as positive control. Library compounds were measured for their ability to cause acute toxicity in the cell line, as reflected by a decrease in intracellular ATP levels, in a concentration-dependent manner. […] AC50 values were determined from concentration-response data modeled with the standard Hill equation.
qHTS protocol for CellTiter Glo lymphoblastoid cellular assay
[Step] [Parameter] [Value] [Description]
1. Reagent; 5 uL; 2500 lymphoblastoid cells/well
2. Time; 5 hr; 37 C incubation
4. Controls; 23 nL; Tetraoctylammonium bromide 6.4pM to 92 uM
5. Time; 24 hr; 37 C incubation
6. Reagent; 5 uL; CellTiter Glo reagent
7. Time; 30 min; Room Temperature
8. Detection; Luminescence; Viewlux plate reader
Keywords: cell viability, cytotoxicity, lymphoblastoid cell line, luminescence, NTPHTS, NTPHTS_NCGC, NIEHS, DSSTox, MLSMR, MLSCN, NIH Roadmap, qHTS, NCGC
For Nc1ccc(-c2ccccc2)cc1, the Potency was “inactive”.
For c1ccc(P(c2ccccc2)c2ccccc2)cc1, the Potency was “inactive”.
In the case of Clc1ccc(C(Cl)(Cl)Cl)c(Cl)c1, the Potency is reported as “inactive”.
With CC(C)(C)OOC(=O)c1ccccc1 the Potency was “inactive”.
For CN(C)c1ccc(N)cc1, the Potency was 50.1 µM (active).
For ClCCOCOCCCl, the Potency was “inactive”.
In the case of Cc1cc(Cl)ccc1O, the Potency is reported as “inactive”.
In the case of S=C1NCCN1, the Potency is reported as “inactive”.
In the case of c1ccc2c(c1)CCNC2, the Potency is reported as “inactive”.
In the case of ClCC(Br)CBr (stereo not given), the Potency is reported as “inactive”.
For Oc1ccc(Cl)c(Cl)c1, the Potency was “inactive”.
In the case of C1CC2OC2CC1C1CO1 (stereo not given), the Potency is reported as “inactive”.
For OCCCCO, the Potency was “inactive”.
With Oc1cc(Cl)cc(Cl)c1 the Potency was “inactive”.
With Clc1ccc(C(Cl)(Cl)Cl)cc1Cl the Potency was “inactive”.
With ClCC(Cl)CCl the Potency was “inactive”.
For CC(C)(Cl)[N+](=O)[O-], the Potency was “inactive”.
With C=CCOCC1CO1 (stereo not given) the Potency was “inactive”.
In the case of Nc1ccc(Cc2ccc(N)cc2)cc1, the Potency is reported as “inactive”.
With CNC(=O)O/N=C/C(C)(C)S(C)=O (stereo not given) the Potency was “inactive”.
For [N-]=[N+]=[N-], the Potency was “inactive”.
In the case of Clc1cccc(Cl)c1Cl, the Potency is reported as “inactive”.
For COC(=O)Nc1cccc(OC(=O)Nc2cccc(C)c2)c1, the Potency was “inactive”.
In the case of CCOP(=S)(OCC)Oc1nc(Cl)c(Cl)cc1Cl, the Potency is reported as “inactive”.
For CCCCCCCCCCCCCl, the Potency was “inactive”.
For O=[N+]([O-])CCO, the Potency was “inactive”.
For C=CC(=O)OC, the Potency was “inactive”.
For O=[N+]([O-])c1cccc(O)c1, the Potency was “inactive”.
For CC[N+](=O)[O-], the Potency was “inactive”.
For CN(C)C(=O)Nc1cccc(C(F)(F)F)c1, the Potency was “inactive”.
For BrCC(Br)(Br)Br, the Potency was 15.8 µM (active).
With O=C(O)CCl the Potency was “inactive”.
In the case of ClCC(Cl)Cl, the Potency is reported as “inactive”.
With C=CC=O the Potency was “inactive”.
In the case of BrC(Br)Br, the Potency is reported as “inactive”.
For Cl/C=C/CCl, the Potency was “inactive”.
For c1ccc(OCC2CO2)cc1 (stereo not given), the Potency was “inactive”.
In the case of O=Cc1ccc2c(c1)OCO2, the Potency is reported as “inactive”.
With C=CCBr the Potency was “inactive”.
In the case of Oc1cc(Cl)c(Cl)c(Cl)c1, the Potency is reported as “inactive”.
